Our source for the growth values is PubChem BioAssay (NCI).

About 83,000 compounds went through this panel and 20% of them were active in at least one assay; those are over-represented in the sample as a whole.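 Values shown are percent growth following 48 h exposure of cells in 96-well plates to a single concentration of compound; below 10 was considered active.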 Values without a mark were called inactive. The source made the active and inactive calls.

Some test systems named below: NCI-H23 lung; NCI-H226 lung; NCI-H322M lung; HOP-62 NSCLC; NCI-H460 lung; HOP-92 NSCLC; NCI-H522 lung; A549/ATCC NSCLC; 786-0 renal; COLO 205 colon.
Assay in all cases: NCI-60 one-dose screen, 48 h (100 = growth as untreated, 0 = no growth, -100 = all killed)
Common to all, as to settings: 10 µM unless noted

In the case of `COc1ccc(SC2c3cc(OC)c(OC)cc3Oc3nc(N)c(C#N)c(N)c32)cc1` (configuration not stated), the growth in the experiment with NCI-H23 lung was -60.9% (active); with NCI-H226 lung, -70.9% (active); in the experiment with NCI-H322M lung it was -95% (active); with HOP-62 NSCLC, -42.1% (active); in the experiment on NCI-H460 lung, -70% (active); in the experiment on HOP-92 NSCLC, -19.9% (active). The growth is -72.5% (active) in the experiment with NCI-H522 lung, -51.7% (active) with A549/ATCC NSCLC, -82.6% (active) in the experiment with 786-0 renal and -79% (active) with COLO 205 colon.

In the case of `Cc1ccc(O)c(N2C(=NCc3ccco3)NS(=O)(=O)c3cnccc32)c1`, the growth was 95.2% in the experiment with NCI-H23 lung; 101% in the experiment on NCI-H226 lung; 114% in the experiment with NCI-H322M lung; 100% in the experiment on HOP-62 NSCLC; 104% with NCI-H460 lung; 27.7% in the experiment on HOP-92 NSCLC. Further, the growth in the experiment on NCI-H522 lung is 93.3%; in the experiment with A549/ATCC NSCLC, 83.7%; with 786-0 renal, 105%; with COLO 205 colon it was 125%.

For the compound `O=C(/C=C/c1cccc([N+](=O)[O-])c1)c1ccc(O)c(CN2CCN(c3cc4c(cc3F)c(=O)c(C(=O)O)cn4C3CC3)CC2)c1`, the growth with NCI-H23 lung was 37.3%; in the experiment on NCI-H226 lung it was 60.8%; in the experiment on NCI-H322M lung it was 61.4%; in the experiment with HOP-62 NSCLC, 43.7%; in the experiment on NCI-H460 lung, 37.1%; in the experiment on HOP-92 NSCLC, 59%. In addition, the growth in the experiment with NCI-H522 lung is 16.3%; in the experiment on A549/ATCC NSCLC, 32.2%; in the experiment on 786-0 renal, -11.2% (active); in the experiment with COLO 205 colon, 60.1%.

In the case of `CC(C)c1c(C(=O)c2ccccc2)c(-c2ccccc2)c(-c2ccc(F)cc2)n1CC[C@@H](O)C[C@@H](O)CC(=O)O`, the growth in the experiment on NCI-H23 lung was 56.8%; in the experiment with NCI-H226 lung it was 62.2%; in the experiment on NCI-H322M lung it was 58.6%; in the experiment on HOP-62 NSCLC it was 90.1%; with NCI-H460 lung, 87.5%; with NCI-H522 lung it was 25.9%. In addition, the growth was 100% in the experiment with A549/ATCC NSCLC, 77.5% in the experiment on 786-0 renal and 55.3% with COLO 205 colon.

Consider `C(=N/Nc1ncc(-c2cc3cc(-c4ccccc4)ccc3o2)s1)/c1cccs1`, for which the growth in the experiment on NCI-H23 lung was 99.9%; in the experiment with NCI-H226 lung it was 104%; with NCI-H322M lung, 33.8%; in the experiment with HOP-62 NSCLC, 118%; with NCI-H460 lung it was 7.38% (active); in the experiment on HOP-92 NSCLC, 105%. Also, the growth was 86.1% in the experiment with NCI-H522 lung, 13.3% with A549/ATCC NSCLC, 101% with 786-0 renal and 72.4% in the experiment on COLO 205 colon.

On to `Cc1ccc(C(SCC(N)C(=O)O)(c2ccccc2)c2ccc(C)cc2)cc1` (configuration not stated), for which the growth was 12.6% in the experiment with NCI-H23 lung; 56.3% with NCI-H226 lung; 29.4% in the experiment with NCI-H322M lung; 31.9% with HOP-62 NSCLC; 9.22% (active) with NCI-H460 lung; -10.1% (active) with HOP-92 NSCLC. For the same compound, the growth in the experiment with NCI-H522 lung is -19% (active); in the experiment on A549/ATCC NSCLC, -2.96% (active); in the experiment on 786-0 renal, 25.1%; in the experiment on COLO 205 colon, -3.13% (active).

Take `O=c1cc(CSc2nnc(SCc3cc(=O)oc4c3ccc3ccccc34)o2)c2ccc3ccccc3c2o1`: the growth with NCI-H23 lung is 89.9%; in the experiment on NCI-H226 lung it was 83.6%; in the experiment with NCI-H322M lung, 93.3%; with HOP-62 NSCLC, 99.2%; with NCI-H460 lung it was 104%; in the experiment on HOP-92 NSCLC it was 97.6%. The growth with NCI-H522 lung is 70.1%; with A549/ATCC NSCLC, 89.3%; in the experiment with 786-0 renal, 109%; with COLO 205 colon it was 106%.

In the case of `Nc1n[nH]c2ccc([C@@H]3Nc4ccc5[nH]ncc5c4[C@H]4C5C=CC(C5)[C@@H]34)cc12` (some centres not stated), the growth in the experiment on NCI-H23 lung was 14.1%; in the experiment on NCI-H226 lung it was -6.81% (active); in the experiment with NCI-H322M lung, 43.8%; with HOP-62 NSCLC it was 41.8%; with NCI-H460 lung it was -10.8% (active); in the experiment with HOP-92 NSCLC it was 61.2%. Besides, the growth is 14.3% with NCI-H522 lung, 20.1% with A549/ATCC NSCLC, 30.3% in the experiment with 786-0 renal and 2.87% (active) in the experiment on COLO 205 colon.

For `C=C1C(=O)O[C@H]2[C@H]1CC/C(COC(=O)NCCc1ccc(OC)c(OC)c1)=C\CC[C@@]1(C)O[C@@H]21`, the growth in the experiment on NCI-H23 lung is 59.2%; in the experiment with NCI-H226 lung it was 82.6%; in the experiment on NCI-H322M lung it was 88%; with HOP-62 NSCLC it was 92.7%; in the experiment with NCI-H460 lung, 93.9%; with HOP-92 NSCLC, 26.6%. Besides, the growth in the experiment with NCI-H522 lung was -79.9% (active); with A549/ATCC NSCLC, 86.4%; in the experiment on 786-0 renal, 77.7%; in the experiment on COLO 205 colon, 12.7%.

Consider `Cc1nn(-c2cc(=O)[nH]c3ccc(Cl)cc23)c(N)c1C#N`, for which the growth is 93.8% with NCI-H23 lung; 81.3% in the experiment with NCI-H226 lung; 98.2% in the experiment with NCI-H322M lung; 94.9% with HOP-62 NSCLC; 101% in the experiment with NCI-H460 lung; 104% in the experiment with HOP-92 NSCLC. The growth was 93.3% with NCI-H522 lung, 108% in the experiment with A549/ATCC NSCLC, 106% in the experiment on 786-0 renal and 119% in the experiment with COLO 205 colon.

For the compound `COc1ccc(CN2c3ccccc3Sc3ccccc32)cc1O`, the growth with NCI-H23 lung is 36.6%; with NCI-H226 lung, 71%; with NCI-H322M lung, 33.1%; in the experiment with HOP-62 NSCLC, 36.3%; with NCI-H460 lung, 10%; with HOP-92 NSCLC, 50.4%. In addition, the growth in the experiment with NCI-H522 lung was -40.4% (active); in the experiment on A549/ATCC NSCLC, 24.2%; in the experiment on 786-0 renal it was 42.5%; in the experiment with COLO 205 colon it was -7.4% (active).

In the case of `CC(C)(O)c1cn(CCCCN2C(=O)C(=O)c3ccccc32)nn1`, the growth in the experiment with NCI-H23 lung is 95.8%; with NCI-H322M lung, 108%; in the experiment on HOP-62 NSCLC it was 94.8%; in the experiment with NCI-H460 lung, 102%; with HOP-92 NSCLC, 102%; in the experiment on NCI-H522 lung, 87.4%. The growth with A549/ATCC NSCLC is 99.7%; in the experiment on 786-0 renal it was 98.3%; in the experiment on COLO 205 colon, 112%.

Turning to `CCn1c(Cc2ccccc2Nc2c(Cl)cccc2Cl)nnc1SCC(=O)NN1C(=O)/C(=C/c2cc(OC)c(O)c(OC)c2)SC1=S`, the growth with NCI-H23 lung was 48.3%; in the experiment on NCI-H322M lung, 42.2%; with HOP-62 NSCLC it was 29.9%; in the experiment with NCI-H460 lung, 22.1%; with HOP-92 NSCLC it was 11.1%; in the experiment on NCI-H522 lung, -1.58% (active). Further, the results for the growth with A549/ATCC NSCLC, in the experiment on 786-0 renal and with COLO 205 colon were 60.9%, 26.3% and 44.9%, respectively.
